The full ranking holds about 18,000 sequences; the median of “log2 normalized intensity” is about 0.36, and the highest 2% start at about 7.3. What follows is part of a selection rich in the highest values, with near analogues and random picks from the rest.
These sequences were tested against T1, HNF4alpha8 (COS-7 nuclear extract) (Homo sapiens, UniProt P41235-5 1-452) (assay: protein-binding microarray; COS-7 nuclear extract on double-stranded Agilent 4x180k PBM; binding buffer, salt, pH and temperature not given in the material; high values mean tight binding). Details: chain copies: 2; label: 3' end of strand 1 on the slide; dsDNA, one strand shown.
T1 sequence: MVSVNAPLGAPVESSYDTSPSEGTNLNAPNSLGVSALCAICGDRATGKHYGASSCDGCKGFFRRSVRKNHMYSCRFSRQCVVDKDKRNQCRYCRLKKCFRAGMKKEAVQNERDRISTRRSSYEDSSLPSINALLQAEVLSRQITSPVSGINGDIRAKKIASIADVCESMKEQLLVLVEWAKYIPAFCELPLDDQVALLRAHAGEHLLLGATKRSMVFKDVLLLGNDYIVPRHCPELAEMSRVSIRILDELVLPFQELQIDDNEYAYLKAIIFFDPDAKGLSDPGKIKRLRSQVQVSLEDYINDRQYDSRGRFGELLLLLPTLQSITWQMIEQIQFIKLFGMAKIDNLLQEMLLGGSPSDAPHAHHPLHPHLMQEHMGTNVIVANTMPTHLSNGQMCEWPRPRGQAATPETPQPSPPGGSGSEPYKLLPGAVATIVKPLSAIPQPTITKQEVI
Outline: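 Nuclear extracts from COS-7 cells expressing a transiently transfected human HNF4α isoform were put on a custom Agilent SurePrint G3 4x180k array carrying ~44,000 double-stranded ~60-nt test sequences in quadruplicate. Imaging used an Agilent G2565CA scanner at 2-µm resolution. Binding signal is the background-corrected, normalized gProcessedSignal from Agilent software.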

Row | Sequence | binding signal [log2 normalized intensity]
1 | CCATTTTGGACTTTGACCTCCAAAATTATAGCCTAGGGAGATTAGAGTATCGGTCGA | 10.9
2 | GCAGAAGGTGTTTCAGATGGACCAAAGGTCGCCTAGGGAGATTAGAGTATCGGTCGA | 6.13
3 | AGAAGGAAAAGGCCTGACCTTTGCCCTCTGGCCTAGGGAGATTAGAGTATCGGTCGA | 10.4
4 | CCCTCGGGCCGGGAAACGCCCTCGGCGCGCGCCTAGGGAGATTAGAGTATCGGTCGA | 1.34
5 | GCTTGGCAAACATTTCACTTTGCTCCCTCCGCCTAGGGAGATTAGAGTATCGGTCGA | 2.18
6 | TCTGCTTGCCATTAATGAAAACTGCACTTCGCCTAGGGAGATTAGAGTATCGGTCGA | 2.38
7 | AAATCTGCCCAACCTTTGCCCCTGGAGGGAGCCTAGGGAGATTAGAGTATCGGTCGA | 4.18
8 | TCCAAAATACGACCTTTGGACAGGGTGACGGCCTAGGGAGATTAGAGTATCGGTCGA | 7.56
9 | CTGCTTGATAGCCATCTGGTGGACTTTGCTGCCTAGGGAGATTAGAGTATCGGTCGA | 6.09
10 | GAATGGCCAGAGTTCCTGTGCAAGCCCCTGGCCTAGGGAGATTAGAGTATCGGTCGA | -0.986
11 | GGTTCTTCCACGACTCCCCCGCTCACCCCTGCCTAGGGAGATTAGAGTATCGGTCGA | 5.08
12 | GCTGACCTTTGGTCTAAACCTACTTAGATCGCCTAGGGAGATTAGAGTATCGGTCGA | 4.73
13 | TCAGACAAGTTGCAGGGATGGACTTTAATCGCCTAGGGAGATTAGAGTATCGGTCGA | 7.17
14 | TTGACCTTCGAACCCTTGCCATTTACATCAGCCTAGGGAGATTAGAGTATCGGTCGA | 6.21
15 | ATGACCTCTTTTAGTAACTGACTTTAACTTGCCTAGGGAGATTAGAGTATCGGTCGA | 1.03
16 | CATCTTTGAGCTGGATGACCTTTGTCCTGGGCCTAGGGAGATTAGAGTATCGGTCGA | 9.19
17 | CAGTGGACTTTGTCCTTCATCTATCTCCTTGCCTAGGGAGATTAGAGTATCGGTCGA | 5.95
18 | TTGTTTACTCATGTGGTCCTAAGACTAACCGCCTAGGGAGATTAGAGTATCGGTCGA | 0.432
19 | GCCTCTCTGTGCTGGAACTTGCTTCCTTATGCCTAGGGAGATTAGAGTATCGGTCGA | 1.37
20 | TTTCTCTTTTGACCTTTGGACTTTCACATTGCCTAGGGAGATTAGAGTATCGGTCGA | 11
21 | CTCAAGTGACCTTTGACCTCTGGCCTTTGCGCCTAGGGAGATTAGAGTATCGGTCGA | 10.3
22 | AACTCTCAGTTTGGCTCTTATGTCCCTCCTGCCTAGGGAGATTAGAGTATCGGTCGA | 0.947
23 | ATCAAAGGCTTCTAGAAGAGGTTAAAGACCGCCTAGGGAGATTAGAGTATCGGTCGA | 1.58

Row | Sequence | binding signal [log2 normalized intensity]
24 | TTCCTCCAGCCTGTCGGAATTTGCCCTGTGGCCTAGGGAGATTAGAGTATCGGTCGA | 5.15
25 | CACAGACCTGCCTCTCTCTCATGTCTGTACGCCTAGGGAGATTAGAGTATCGGTCGA | 0.832
26 | CCAACAGGTGAAGACATGCTGGTGTGTGATGCCTAGGGAGATTAGAGTATCGGTCGA | 0.875
27 | ACTGCTTACCCTGCAGTGTGACCTTTGCCTGCCTAGGGAGATTAGAGTATCGGTCGA | 8.52
28 | TTGACCTTTGGCCAAGGGCAGTGTTTGCCCGCCTAGGGAGATTAGAGTATCGGTCGA | 6.36
29 | AATGACCTTTGTCCAGCTGTGCCGAGCCTGGCCTAGGGAGATTAGAGTATCGGTCGA | 4.91
30 | TACCATGGGAGACCTCAGGGGTCATCAGATGCCTAGGGAGATTAGAGTATCGGTCGA | 3.08
31 | AGATAGGACAGTGGTCTTTATGACTTGGGTGCCTAGGGAGATTAGAGTATCGGTCGA | 1.4
32 | TGAACTATTGAACCACCAGATAGAGCTTTTGCCTAGGGAGATTAGAGTATCGGTCGA | 0.654
33 | ACTGCCATTGATAATTCAGTTTCATTGCACGCCTAGGGAGATTAGAGTATCGGTCGA | -0.131
34 | ACACCAGGCCCTCGGCATCATGCCCTTTGGGCCTAGGGAGATTAGAGTATCGGTCGA | 4.63
35 | TTTTCCTTTGTTGGTTTTGCCCGAGGTCTGGCCTAGGGAGATTAGAGTATCGGTCGA | 1.89
36 | GCAAATGTGTCTTTTTTAGTCAGCATAGTTGCCTAGGGAGATTAGAGTATCGGTCGA | 1.34
37 | ATGTGACCTTTTGGACCACAGAGTGACCTGGCCTAGGGAGATTAGAGTATCGGTCGA | 5.66
38 | TACCTTTCCTGCATTAACATCAACATGGACGCCTAGGGAGATTAGAGTATCGGTCGA | 2.03
39 | ACCTCTGTAATAACTGCAGTGCCACTCGGGGCCTAGGGAGATTAGAGTATCGGTCGA | -0.418
40 | TGACAACTGAATGTGACCTTTTGGACCACAGCCTAGGGAGATTAGAGTATCGGTCGA | 7.4
41 | GAAAGGATCTCACCCAAACCATCCCAGGCAGCCTAGGGAGATTAGAGTATCGGTCGA | 3.1
42 | CAGCATCTTCACCGTAAAGCCACCCCTTTCGCCTAGGGAGATTAGAGTATCGGTCGA | 2.59
43 | AGCATGTTTGGTGACCCGTGACCCTCAGGAGCCTAGGGAGATTAGAGTATCGGTCGA | 3.82
44 | ATGGTGACCATGTGATGTGAAGAGTGTGGAGCCTAGGGAGATTAGAGTATCGGTCGA | 1.31
45 | ATCAGAGCAAAGTTCAATTTCCAACAAATGGCCTAGGGAGATTAGAGTATCGGTCGA | 3.74
46 | CTTCCAGTCCACAGTCCAGTGACTATCTGCGCCTAGGGAGATTAGAGTATCGGTCGA | 1.02

Row | Sequence | binding signal [log2 normalized intensity]
47 | TTAGGGAGGGGCCAGGACAAAGGTCCTGTGGCCTAGGGAGATTAGAGTATCGGTCGA | 2.51
48 | CCTGCATATCCTGACTGCTGACCTTTAAGCGCCTAGGGAGATTAGAGTATCGGTCGA | 5.56
49 | CTTTGTAGCACTTTGGACCTCCACTTTGGAGCCTAGGGAGATTAGAGTATCGGTCGA | 3.36
50 | AGTGGAATGTGCCCTTTGACCTCTCTCTCCGCCTAGGGAGATTAGAGTATCGGTCGA | 8.33
51 | GGACTTTGGCCTTACTTGGCCTGTTTGCTGGCCTAGGGAGATTAGAGTATCGGTCGA | 5.89
52 | TGGGGTATCAGGTGGTGATGGTGGGAGGGAGCCTAGGGAGATTAGAGTATCGGTCGA | -0.797
53 | CCCATCGACCTTTGCTCCCGACTCTGAGGCGCCTAGGGAGATTAGAGTATCGGTCGA | 5.95
54 | AGCTACTAGCAAATCTGCCCAACCTTTGCCGCCTAGGGAGATTAGAGTATCGGTCGA | 2.1
55 | AATCAAACTGAACTTTGAAACAAGCCCATCGCCTAGGGAGATTAGAGTATCGGTCGA | 3.87
56 | CACATTCCTAGACCTTTGACCTTTATACCTGCCTAGGGAGATTAGAGTATCGGTCGA | 8.55
57 | GTCAGAGTGCTGCATGCAAAAAGGCTGACCGCCTAGGGAGATTAGAGTATCGGTCGA | 1.75
58 | ATCTCACACAGTACTTTGTACATGGGAATAGCCTAGGGAGATTAGAGTATCGGTCGA | 1.8
59 | CAACAGGTGTTAAAATAACGACCTTTGGGCGCCTAGGGAGATTAGAGTATCGGTCGA | 6.57
60 | AACACAGGTGACCTTTGCTCCGGTTCCCAAGCCTAGGGAGATTAGAGTATCGGTCGA | 7.12
61 | GGTCAAAGTACATCCCCTAAAACATCAAATGCCTAGGGAGATTAGAGTATCGGTCGA | 3.45
62 | ATTGGCTTGGCTGTGTCCCTTGACCAAAGGGCCTAGGGAGATTAGAGTATCGGTCGA | 2.62
63 | GGTACTGGAAACTGGGCAAGGTCCATTACGGCCTAGGGAGATTAGAGTATCGGTCGA | 3.56
64 | CAACTCCAAAGTCCAAAGTCCAGTCTTATCGCCTAGGGAGATTAGAGTATCGGTCGA | 8.47
65 | GTTTACTCATGTGGTCCTAAGACTGACCTTGCCTAGGGAGATTAGAGTATCGGTCGA | 4.61
66 | TTCCACTGACTTGCAACCTTTGCCCTGTTGGCCTAGGGAGATTAGAGTATCGGTCGA | 7.2
67 | AAGGTTGGTTTTTGGAGACAGGAGTAGTCAGCCTAGGGAGATTAGAGTATCGGTCGA | 0.982
68 | TTACCCTGCAGTGTGACCTTTGCCTTCTTGGCCTAGGGAGATTAGAGTATCGGTCGA | 8.09
69 | ATCCCCCACACCGAGATAGTAGAGATAGTGGCCTAGGGAGATTAGAGTATCGGTCGA | 2.5

Row | Sequence | binding signal [log2 normalized intensity]
70 | AGTCACACACACCTGTGTCCCCCAGGTCCAGCCTAGGGAGATTAGAGTATCGGTCGA | 3.56
71 | TGTCTACCCTTTTGCCCTTTGAGCTTCTGTGCCTAGGGAGATTAGAGTATCGGTCGA | 5.93
72 | TCAGGCACAGCTCGACCTTTGACCTTCGGCGCCTAGGGAGATTAGAGTATCGGTCGA | 10.9
73 | GAGACCCATTTTGGACTTTGACCTCCAAAAGCCTAGGGAGATTAGAGTATCGGTCGA | 11.3
74 | TCACTGTAACCTTTGCCCCCCAAGTTGAAGGCCTAGGGAGATTAGAGTATCGGTCGA | 7.68
75 | TCCTAGACCTTTGACCTTTATACCTGTACGGCCTAGGGAGATTAGAGTATCGGTCGA | 6.76
76 | TGACCTTTGCCTCATTCTTATTGCCTCATGGCCTAGGGAGATTAGAGTATCGGTCGA | 4.2
77 | AGGATGGGCCATGACCTTTACCCCCATTTGGCCTAGGGAGATTAGAGTATCGGTCGA | 8.39
78 | TTTCTGCTCTCAACTAGAGATAAACTTTTGGCCTAGGGAGATTAGAGTATCGGTCGA | 0.481
79 | CCTTGATGTGTATTTGTAGCTTCAAACCAGGCCTAGGGAGATTAGAGTATCGGTCGA | 1.52
80 | AAAGACTTGCTCATTGATGAGTGACCTTTGGCCTAGGGAGATTAGAGTATCGGTCGA | 7
81 | AGGCTGGGGCCCCATCGACCTTTGCTCCCGGCCTAGGGAGATTAGAGTATCGGTCGA | 10.5
82 | CTTCGCTGGAATGTCACAGGGATTACGATCGCCTAGGGAGATTAGAGTATCGGTCGA | 0.569
83 | TCCGCTTGCCTGAGGGTCATGACTAAAGCAGCCTAGGGAGATTAGAGTATCGGTCGA | 1.13
84 | CACTCATGGTGTTTGCTTTGTGAAGGCTTAGCCTAGGGAGATTAGAGTATCGGTCGA | 0.417
85 | TGGACTTTGGTCCTGGTCAGACTTGCCACGGCCTAGGGAGATTAGAGTATCGGTCGA | 5.42
86 | CAGCCTTTGGACTTTGAACTGCAACATCAGGCCTAGGGAGATTAGAGTATCGGTCGA | 8.89
87 | ACACAGGACTTGATCCAGGGCAAAGGTCATGCCTAGGGAGATTAGAGTATCGGTCGA | 7.91
88 | CCTAAATCTAAGCTGGACTTTGAACTTCATGCCTAGGGAGATTAGAGTATCGGTCGA | 9.68
89 | GAACAGTCCTACAAATGATCAAAGGTTGGTGCCTAGGGAGATTAGAGTATCGGTCGA | 3.74
90 | ATCACATTCTAATCCTCTGGTCTTTGCCCCGCCTAGGGAGATTAGAGTATCGGTCGA | 5

— PMC10726135, “HNF4α isoforms regulate the circadian balance between carbohydrate and lipid metabolism in the liver”
